Screening results (PubChem)
ALR H2O2 inh = inhibitors of human sulfhydryl oxidase ALR; AID 485317; P55789; inhibition, % (no concentration beside the values); 3.8% of 290,000 active; purified ALR, DTT oxidation, H2O2 HRP-luminol luminescence;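 active = mean replicate inhibition above about 79%, with every replicate also reaching it, limit read from the data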
Target sequence (P55789 whole entry, looked up): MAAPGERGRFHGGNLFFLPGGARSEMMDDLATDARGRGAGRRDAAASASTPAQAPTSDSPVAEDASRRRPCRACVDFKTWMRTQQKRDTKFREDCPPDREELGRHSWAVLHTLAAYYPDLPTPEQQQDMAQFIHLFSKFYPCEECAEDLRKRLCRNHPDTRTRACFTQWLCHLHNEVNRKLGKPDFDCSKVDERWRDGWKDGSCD
beta cell repl = inducers of beta-cell replication in MIN6 cells | MIN6 cells proliferation, ATPlite luminescence, 48 h; cells starved in 0.2% serum; 100% = growth in 10% serum | proliferation, % at 10 µM | 0.29% of 330,000 active;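 active = compounds whose signal lies at least 3.5 SD above the mean of all wells on their plate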;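 also: 0% = DMSO-treated cells in low-serum medium and 100% = 10% serum control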
PfM18AAP inh = blocks P. falciparum M18 aspartyl aminopeptidase; inhibition, % at 7.35 µM; 1.2% of 290,000 active; recombinant PfM18AAP, H-Glu-NHMec fluorogenic cleavage;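 active = inhibition above the campaign mean inhibition over all tested compounds plus 3 SD, cut at about 28% in these data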;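 also: 0% = plate median of test compound wells and 100% = 2 mM ZnCl2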
JMJD2C inh = blocks human GASC-1 demethylase activity. GST-JMJD2C(1-420) H3K9me3 demethylation, DELFIA europium. inhibition, % at 2.35 µM. 0.069% of 330,000 active. AID 2099;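 active = more than half of a compound's replicate wells show inhibition beyond 50%, single wells judged on their own value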;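 also: signal counts dimethyl H3K9 product captured on neutravidin plate; 0% = median of DMSO wells and 100% = 0.3 times that DMSO median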
Target sequence (Q9H3R0 1-420 limits assumed): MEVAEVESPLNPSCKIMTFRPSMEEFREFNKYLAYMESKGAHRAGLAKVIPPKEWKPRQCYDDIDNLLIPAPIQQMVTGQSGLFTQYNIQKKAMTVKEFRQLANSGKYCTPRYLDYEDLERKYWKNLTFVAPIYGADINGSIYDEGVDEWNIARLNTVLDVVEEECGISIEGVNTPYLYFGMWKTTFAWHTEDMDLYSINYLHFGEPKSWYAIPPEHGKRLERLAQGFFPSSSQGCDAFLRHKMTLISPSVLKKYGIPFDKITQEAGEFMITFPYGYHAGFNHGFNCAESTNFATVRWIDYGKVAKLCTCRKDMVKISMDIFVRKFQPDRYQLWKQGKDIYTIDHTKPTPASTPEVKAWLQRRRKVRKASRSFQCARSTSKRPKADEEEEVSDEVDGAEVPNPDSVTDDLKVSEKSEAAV
Exocytosis inh = blocks lytic granule exocytosis; TALL-104 LAMP-1 surface exposure, flow cytometry; cells stimulated with thapsigargin and PMA; inhibition, % at 10 µM; 0.66% of 360,000 active; AID 651702;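 active = inhibition above about 55%, limit read from the data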
SMARCA2 activ = activators of SMARCA2 function. 1% of 370,000 active. MG213 cells, MMTV-luciferase reporter, dexamethasone, overnight. AID 652017. activation, % at 9.1 µM; in the data active = activation above about 7.8%;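 also: 0% = vehicle wells and 100% = reference activator wells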
SMARCA2 conf = confirmation of SMARCA2 (BRM) function activators | activation, % at 9.1 µM | shares compounds with SMARCA2 activ | AID 652260 | MG213 cells, MMTV-luciferase with dexamethasone, luminescence, overnight; MG213 cells expressing E1A, Rb sequestered; DMSO wells 0%, reference activator 100% | 30% of 3,500 active;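 active = activation above its plate's cutoff, the mean activation of tested wells plus 3 SD, cut at about 7.9% in these data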
GAL4-VP16 Luc = activates GAL4-VP16 luciferase, flagging SMARCA2 activator hits; activation, % at 9.1 µM; 41% of 3,500 active; HEK293 GAL4-VP16 pG5luc reporter, luciferase luminescence; scaled: DMSO wells 0%, SAHA wells 100%; shares compounds with SMARCA2 activ; AID 686939;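 active = activation above the solvent-only control well mean plus 3 SD, averaged across control plates, cut at about 5.2% in these data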
The depositor's hits bear a star; u = inconclusive; x = no result given. The list is not random: actives were taken first. Their share in the collection is about 5.4%.

SMILES	ALR H2O2 inh	beta cell repl	PfM18AAP inh	JMJD2C inh	Exocytosis inh	SMARCA2 activ	SMARCA2 conf	GAL4-VP16 Luc
C#CCN1CC(N(C)CCOC(=O)c2ccc(C(C)(C)C)cc2)CS1(=O)=O (stereo unspecified)	x	x	x	x	x	-4	x	x
CCN(CC)c1ccc(/C=N/Nc2nc(C)cc(C)n2)cc1	98*	0	18	2	-5	8.1*	-4	1
COc1cccc(-c2nc(-c3ccccc3)no2)c1	-4	1	-2	-9	0	8.8*	8.4*	14*
COc1cc(C(=O)Nc2ccc3c(c2)OCO3)ccc1OCc1c(C)noc1C	-13	-3	-9	9	1	8.4*	6	0
CCCCNC(=O)c1ccc(CS(=O)(=O)c2ccc(OC)cc2)o1	x	-2	0	2	-3	-2	x	x
COC(=O)C1CN(Cc2cn(CCC3OCCO3)nn2)CCS(=O)(=O)N1Cc1ccccc1 (stereo unspecified)	x	x	x	x	x	-2	x	x
Cc1nnc(SC/C=C/c2ccccc2)n(N)c1=O	x	-1	-1	x	-3	-1	x	x
Cn1c2ccccc2c2nnc(SCCN3CCOCC3)nc21	x	1	-1	4	-5	10*	0	2
O=C(NCc1cccnc1)Nc1ccc(Cl)c(Cl)c1	-4	3	-1	1	-7	8.1*	1	3
COC[C@H]1CCCN1c1cccc2c1S(=O)(=O)N1CC[C@H](C1)O2	x	x	x	x	x	-1	x	x
O=C(Nc1ccc(OC(F)F)c(Cl)c1)c1ccccn1	0	-2	6	-3	0	12*	11*	19*
C[C@H](O)[C@@H]1CN2CCc3c([nH]c4cccc(-c5ccccc5)c34)[C@@H]2C[C@@H]1N(C)C(=O)C1CCCCC1	x	x	x	x	x	9.7*	-3	0
CCOc1cc(/C=C2\CN(CC)C/C(=C\c3ccc(O)c(OCC)c3)C2=O)ccc1O	x	-5	29*	4	57*	10*	-7	-3
N#CC1=C(SCC(=O)NCc2ccccc2)NC(=O)CC1c1ccco1 (stereo unspecified)	-21	-5	-4	-4	-1	-3	x	x
O=C(CSc1nnc(NC2CC2)s1)c1ccc[nH]1	17	-3	x	3	-4	12*	10*	7.3*
CC(C)c1cc(C(=O)Nc2ccc3c(c2)OCO3)no1	x	-4	-1	1	4	8.0*	3	9.1*
CC(O)CNc1nc2c(c(=O)n(Cc3ccccc3)c(=O)n2C)n1C (stereo unspecified)	-19	-4	-17	3	-3	9.7*	-1	0
O=C(Nc1ccccc1)NC1CCCCCCC1	10	0	x	-4	3	12*	5	4
C=CCc1cc(Cl)ccc1OCCNCCCOC	-7	-3	6	1	0	11*	-2	0
O=C(O)CCc1ccc(-c2ccc(F)cc2)n1CC1CCCO1 (stereo unspecified)	24	0	-2	-1	4	-1	x	x
O=C(CSc1ccc(Cl)cc1)Nc1ncccn1	0	-4	-1	9	0	-3	x	x
Cn1cccc1/C=C1\SC(=Nc2cccc(O)c2)NC1=O	45	-5	2	5	1	9.9*	10*	11*
Cc1ccc(Nc2nc(-c3sc(C)nc3C)cs2)cc1	8	-3	1	22	15	-2	x	x
C(=C\c1ccccc1)/CSc1nnc(Cc2cccs2)n1-c1ccccc1	x	x	x	x	x	-1	x	x
O=C1C=C(Nc2ccc(O)cc2)C(=O)c2ccccc21	x	-6	-7	15	0	3	x	x
SMILES	ALR H2O2 inh	beta cell repl	PfM18AAP inh	JMJD2C inh	Exocytosis inh	SMARCA2 activ	SMARCA2 conf	GAL4-VP16 Luc
Cc1cc(NC(=O)c2ccc(NS(=O)(=O)c3ccc(C)c(C)c3)cc2)no1	x	x	x	x	x	3	x	x
Cc1ccc(NC(=O)c2ccc([N+](=O)[O-])o2)cc1S(=O)(=O)N1CCOCC1	-38	-6	0	-13	-3	17*	14*	2
OCCN(Cc1ccccc1)Cc1ccc(Cl)cc1Cl	-4	-1	2	-2	6	8.2*	-3	-1
O=C1OC(c2ccccc2)=C/C1=C/N1CCOCC1	-7	-3	3	6	-2	0	x	x
Nc1c(C(=O)O)sc2nc3c(cc12)CCCC3	x	0	-1	-1	0	-3	x	x
Cc1ccc(-n2c(SCC(=O)c3ccccc3Br)nnc2-c2ccncc2)cc1	x	x	x	x	x	2	x	x
Nc1c(C(=O)C2CC2)sc2nc3c(cc12)CCC3	-6	-1	5	-13	4	8.5*	13*	9.7*
Cc1ccc(-n2c(C)cc(C=C(C#N)C#N)c2C)cc1	-3	-2	1	28	40	12*	1	2
O=c1c2ccccc2c(/C=N/n2cnnc2)c(O)n1-c1ccccc1F	u	-1	x	2	-1	1	x	x
C[C@H]1CCCN1c1ccc2c(c1)O[C@@H]1CCN(C1)S2(=O)=O	x	x	x	x	x	-2	x	x
CCOC(=O)[C@]12CCCC3=C1N(CCC3)C(=O)[C@@H](CC(=O)NCc1ccc(OC)c(OC)c1)C2	x	x	x	x	x	8.0*	-1	0
COc1cc(O)c2c(=O)c3c(OC)c(O)ccc3oc2c1	65	10	-6	2	39	9.7*	9.0*	4
Cc1ccccc1C(=O)OCCN1CCOCC1	-4	0	0	2	-1	8.3*	1	1
O=C(NC1CCCCN(Cc2cccc(Cl)c2)C1=O)c1cccc(F)c1 (stereo unspecified)	x	x	x	x	x	-5	x	x
Cc1ccc(NC(=O)CCn2c(=S)oc3ccccc32)cc1	-2	-1	8	-13	1	-2	x	x
Cc1cc(F)cc(-c2cc(C(=O)NCC3CCCCC3)[nH]n2)c1	x	x	x	x	-2	-2	x	x
NNC(=O)c1ccc(N2CCc3ccccc32)c([N+](=O)[O-])c1	-17	1	-12	-9	6	-3	x	x
